According to a collection of fitness landscapes (doi:10.1016/j.celrep.2020.107928):
In all, about 81,000 sequences were measured (“one-hybrid fitness for binding NBS DNA”: median about -0.1, highest 2% from about 0.36 on). The full list was thinned out, with the highest values kept by preference.

B1: Caulobacter ParB omega fusion; a variant is named by its letters at X, in order, B8GW30 (parent)
chain: MESVVVGEPGMSEGRRGLGRGLSALLGEVDAAPAQAPGEQLGGSREAPIEILQRNPDQPRRTFREEDLEDLSNSIREKGVLQPILVRPSPDTAGEYQIVAGERAWRAAQRAGLKTVPIMVRELDDLAVLEIGIIENVQRADLNVLEEALSYKVLMEKFERTQENIAQTIGKSXSHVANXMRLLXLPDEVQSYLVSGELTAXHARAIAAAADPVALAKQIIEGGLSVRETEALARKAPNLSAGKSKGGRPPRVKDTDTQALESDLSSVLGLDVSIDHRGSTGTLTITYATLEQLDDLCNRLTRGI

Variants of: B1
Assay: one-hybrid fitness for binding NBS DNA (the Noc-binding site; scaled: cognate 1, non-cognate 0); higher = stronger binding
Conditions: with NBS DNA site
Outline: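 The reporter was HIS3, with the binding site 19 bp from the promoter, in E. coli USO used for bacterial one-hybrid selection of Caulobacter ParB libraries with four specificity codons randomised. Growth was on M9 lacking histidine, with 0.1 mM IPTG and 5 mM 3-AT, for 48 hours at 37°C. Illumina sequencing covered plasmids before and after selection; three replicate libraries were pooled and variants with under 10 reads dropped. A fitness score is the log change in variant-to-wild-type read ratio, rescaled to the cognate and non-cognate references.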

Row | Variant | one-hybrid fitness for binding NBS DNA
1 | YGDI | ≤ 0.2
2 | FTRD | ≤ 0.2
3 | NWLT | ≤ 0.2
4 | YDPL | ≤ 0.2
5 | LENS | ≤ 0.2
6 | ALND | ≤ 0.2
7 | TGNW | ≤ 0.2
8 | KHKR | 0.396
9 | NKKT | ≤ 0.2
10 | KTVR | ≤ 0.2
11 | KHVR | ≤ 0.2
12 | KKVR | ≤ 0.2
13 | KKKR | 0.523
14 | NKKR | 0.3
15 | KHKS | ≤ 0.2
16 | KKVT | ≤ 0.2
17 | KTKR | 0.555
18 | KKKT | 0.427
19 | KTKP | ≤ 0.2
20 | SSSH | ≤ 0.2
21 | GTSM | ≤ 0.2
22 | MDYV | ≤ 0.2
23 | FTRY | ≤ 0.2
24 | SQTT | ≤ 0.2
25 | RWDE | ≤ 0.2

Row | Variant | one-hybrid fitness for binding NBS DNA
26 | GLVI | ≤ 0.2
27 | CLLR | ≤ 0.2
28 | SYKR | 0.378
29 | FWPR | 0.486
30 | KMVR | ≤ 0.2
31 | NMKR | 0.201
32 | DYKR | ≤ 0.2
33 | SYYR | ≤ 0.2
34 | FWDR | ≤ 0.2
35 | SYVR | ≤ 0.2
36 | KYKR | 0.414
37 | KYYR | ≤ 0.2
38 | FWPP | ≤ 0.2
39 | KMKR | 0.4
40 | RDNL | ≤ 0.2
41 | KNNH | ≤ 0.2
42 | FMCG | ≤ 0.2
43 | KYLR | ≤ 0.2
44 | VTMQ | ≤ 0.2
45 | RNIC | ≤ 0.2
46 | AMWM | ≤ 0.2
47 | TRYP | ≤ 0.2
48 | RGPH | ≤ 0.2
49 | VTSA | ≤ 0.2
50 | MRFI | ≤ 0.2

Row | Variant | one-hybrid fitness for binding NBS DNA
51 | CKWS | ≤ 0.2
52 | KQKR | 0.425
53 | KKVS | ≤ 0.2
54 | KKKS | 0.425
55 | KKKN | ≤ 0.2
56 | FCKR | 0.392
57 | KCKR | 0.397
58 | FPKR | ≤ 0.2
59 | FSKR | 0.218
60 | DQKR | ≤ 0.2
61 | NQKR | ≤ 0.2
62 | KSKR | 0.342
63 | KPKR | ≤ 0.2
64 | YLQM | ≤ 0.2
65 | MIYY | ≤ 0.2
66 | WSMT | ≤ 0.2
67 | YVTI | ≤ 0.2
68 | WDTC | ≤ 0.2
69 | QMRV | 0.45
70 | QCSV | ≤ 0.2
71 | QAYV | ≤ 0.2
72 | QARV | 0.376
73 | QSYV | ≤ 0.2
74 | QSRV | 0.396
75 | QRSV | 0.388

Row | Variant | one-hybrid fitness for binding NBS DNA
76 | QADV | ≤ 0.2
77 | QSDV | ≤ 0.2
78 | QSSV | ≤ 0.2
79 | QMDV | ≤ 0.2
80 | QMYV | ≤ 0.2
81 | QYAA | 0.237
82 | RQRI | ≤ 0.2
83 | SPGV | ≤ 0.2
84 | RRPE | ≤ 0.2
85 | QMVE | ≤ 0.2
86 | VKVA | ≤ 0.2
87 | CPHR | ≤ 0.2
88 | FHQR | ≤ 0.2
89 | QCAV | ≤ 0.2
90 | QPCV | ≤ 0.2
91 | QPQV | ≤ 0.2
92 | SFRV | ≤ 0.2
93 | DFQV | ≤ 0.2
94 | SFQV | 0.447
95 | QCCV | ≤ 0.2
96 | QRAV | 0.424
97 | QRFV | 0.275
98 | QRQV | 0.397
99 | QCQV | ≤ 0.2
100 | QRCV | 0.406

Row | Variant | one-hybrid fitness for binding NBS DNA
101 | SHME | ≤ 0.2
102 | HLRR | ≤ 0.2
103 | GKSS | ≤ 0.2
104 | QVST | 0.318
105 | ALAR | ≤ 0.2
106 | NTES | ≤ 0.2
107 | QTDV | ≤ 0.2
108 | QCGV | 0.221
109 | QTYV | ≤ 0.2
110 | QCRV | 0.525
111 | QRGV | 0.452
112 | QPRV | ≤ 0.2
113 | QKDV | ≤ 0.2
114 | QTRV | 0.576
115 | QKYV | ≤ 0.2
116 | QSGV | ≤ 0.2
117 | QCYV | ≤ 0.2
118 | QKRV | 0.41
119 | LALN | ≤ 0.2
120 | NRHK | ≤ 0.2
121 | IQAC | ≤ 0.2
122 | EASL | ≤ 0.2
123 | KDSS | ≤ 0.2
124 | WRLM | ≤ 0.2
125 | VHFW | ≤ 0.2

Row | Variant | one-hybrid fitness for binding NBS DNA
126 | QCHV | 0.214
127 | QHYV | ≤ 0.2
128 | QRNV | 0.453
129 | QHQV | ≤ 0.2
130 | QRDV | ≤ 0.2
131 | QRHV | 0.439
132 | QHRV | 0.378
133 | QREV | ≤ 0.2
134 | QRYV | 0.348
135 | QPHV | ≤ 0.2
136 | QRRV | 0.574
137 | QCNV | ≤ 0.2
138 | KSRF | ≤ 0.2
139 | EDAY | ≤ 0.2
140 | VSIE | ≤ 0.2
141 | RVLI | ≤ 0.2
142 | FHTT | ≤ 0.2
143 | NSFQ | ≤ 0.2
144 | LEVT | ≤ 0.2
145 | QASD | ≤ 0.2
146 | QLSS | 0.317
147 | QGST | ≤ 0.2
148 | QHSC | ≤ 0.2
149 | QASN | ≤ 0.2
150 | QAST | 0.395

Row | Variant | one-hybrid fitness for binding NBS DNA
151 | QSSN | ≤ 0.2
152 | QLST | 0.413
153 | QHST | 0.446
154 | QHSQ | ≤ 0.2
155 | QSST | 0.424
156 | QLSH | ≤ 0.2
157 | TKRI | ≤ 0.2
158 | FEYS | ≤ 0.2
159 | SKTD | ≤ 0.2
160 | HPSA | ≤ 0.2
161 | RYAA | ≤ 0.2
162 | WFRC | ≤ 0.2
163 | AMMM | ≤ 0.2
164 | SFTI | ≤ 0.2
165 | QIST | 0.311
166 | QCST | 0.553
167 | QPST | ≤ 0.2
168 | KDHS | ≤ 0.2
169 | QTVT | 0.517
170 | NTKT | ≤ 0.2
171 | QTKT | 0.883
172 | DTKT | ≤ 0.2
173 | IWTS | ≤ 0.2
174 | SWRY | ≤ 0.2
175 | VSWL | ≤ 0.2

Row | Variant | one-hybrid fitness for binding NBS DNA
176 | RKYC | ≤ 0.2
177 | RRRC | 0.39
178 | MVEC | 0.453
179 | RKRC | 0.4
180 | MVER | 0.34
181 | RSWC | ≤ 0.2
182 | RKDC | ≤ 0.2
183 | RRYC | 0.313
184 | RCWC | ≤ 0.2
185 | MVES | ≤ 0.2
186 | RRWC | 0.393
187 | RRDC | 0.318
188 | RQIE | ≤ 0.2
189 | ITGG | ≤ 0.2
190 | VFDW | ≤ 0.2
191 | QNAP | ≤ 0.2
192 | SDVV | ≤ 0.2
193 | ANIL | ≤ 0.2
194 | GEAG | ≤ 0.2
195 | AWVG | ≤ 0.2
